This is part of a sample that, as a whole, favours compounds with a hit. Of some 83,000 tested, about 20% had one in any assay.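 Negative percent growth values reflect cell death: -40 means 40% of the cells present at the start died, and -100 means all died.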 Unmarked numbers belong to inactive results. Active and inactive are the calls of the source.
What follows are compounds tested on SK-OV-3 ovarian (assay: NCI-60 one-dose screen, 48 h (100 = growth as untreated, 0 = no growth, -100 = all killed)). Settings: 10 µM unless noted.
Description: Growth inhibition of the SK-OV-3 human tumor cell line is measured as a screen for anti-cancer activity. Cells are grown in 96 well plates and exposed to the test compound for 48 hours. Compounds are tested at a single concentration, which is 10^-5 M for most compounds. The reported endpoint is percent growth (GI% or GIPRCNT), where numbers from 0 - 100% represent growth inhibition, and numbers from -100% - 0 represent cell death. For example, a value of 40 represents 60% growth inhibition. A value of 0 means no net growth occurred over the course of the experiment. A value of -40 indicates 40% of cells at the beginning of the experiment died by the end of the experiment. A value of -100 means all cells are dead at the end of the experiment.
NCI-60 Human Tumor Cell Lines Screen was performed using the standard one-dose NCI protocol, which is described in more detail at https://dtp.cancer.gov/discovery_development/nci-60/default.htm.
Compounds with GIPRCNT values below 10 were considered active. Activity score was based on GIPRCNT using the following formula: […]
Score is 0 for GIPRCNT values of 100 or above, 50 for GIPRCNT values of 0, and 100 for GIPRCNT values of -100.

SMILES	growth
CN1C(=O)C(=Cc2cn(CCCCCCn3c4ccccc4c(=O)c4ccccc43)c3ccccc23)C(=O)N(C)C1=O	87%
CCOC(=O)c1c(C)n(Cc2ccccc2)c2cc(CN(C)C)c(O)cc12	70.4%
Cc1cc(-c2nc3cc(F)ccc3[se]2)cc(F)c1N	73.6%
CCN(CC)c1ccc2c(c1)OC(N)=C(C#N)C2c1cc(OC)c2c(c1)OCO2 (stereo not given)	9.72% (active)
CCOC(=O)[C@@H](C)C[C@H](Cc1ccccc1)NC(=O)c1csc([C@@H](C[C@H](C(C)C)N(C)C(=O)[C@@H](NC(=O)[C@H]2CCCCN2C)C(C)(C)C)OC(C)=O)n1	13.2%
NC1CC2CCCCC2CC1(O)c1ccccc1 (stereo not given)	107%
O[C@H](CN1CC1)[C@@H](O)CN1CC1	49.5%
COC(=O)CCc1c[nH]c2ccc(N(CCCl)CCCl)cc12	66.4%
COC(=O)[C@H](Cc1c[nH]c2ccccc12)NC(=O)[C@@H](OC)[C@@H]1Cc2cc3cc(OC4CC(OC5CC(O)C(O)C(C)O5)C(O)C(C)O4)c(C)c(O)c3c(O)c2C(=O)[C@H]1OC1CC(OC2CC(OC3CC(C)(O)C(O)C(C)O3)C(O)C(C)O2)C(O)C(C)O1 (stereo not given in full)	18.2%
C/C(=C\c1ccn(-c2ccc(N)cc2C(F)(F)F)n1)[C@@H]1C[C@@H]2O[C@]2(C)CCC[C@H](C)[C@H](O)[C@@H](C)C(=O)C(C)(C)[C@@H](O)CC(=O)O1	0.896% (active)
C1CCC([PH+](C2CCCCC2)C2CCCCC2[PH+](C2CCCCC2)C2CCCCC2)CC1.[Au].[CH-]1CCCCC1CC1CCCC[N-]1 (stereo not given)	-70.5% (active)
ClCCN(CCCl)c1ccc(OCc2ccccc2)cc1	65.2%
CN(C)C(=O)Oc1ccccc1	103%
Cc1c(O)c(CN(CCCl)CCCl)cc(CN(CCCl)CCCl)c1O	102%
C[C@@]12CC[C@@H](O)C[C@@H]1CC[C@H]1[C@H]2CC[C@@]2(C)[C@H](c3ccc(=O)oc3)CC[C@@]12O	-11.9% (active)
Clc1ccc(CO/N=C(\Cn2ccnc2)c2ccc(Cl)cc2Cl)c(Cl)c1	101%
COC(=O)[C@@H](C)C[C@H](Cc1ccccc1)NC(=O)c1csc([C@@H](C[C@H](C(C)C)N(C)C(=O)[C@H](C)NC(=O)[C@H]2CCCN2C)OC(C)=O)n1	73.2%
C/C(=C\c1ccn(-c2ccc(N)c(F)c2)n1)[C@@H]1C[C@@H]2O[C@]2(C)CCC[C@H](C)[C@H](O)[C@@H](C)C(=O)C(C)(C)[C@@H](O)CC(=O)O1	50.7%
C=CCCCCCCCCC(=O)[O-].C=CCCCCCCCCC(=O)[O-].[Zn+2]	112%
CC(C)CCC(=O)O[C@H]1CC[C@H]2[C@@H]3CCC4=CC(=O)CC[C@]4(C)[C@H]3CC[C@]12C	128%

SMILES	growth
c1ccc(Nc2nc(-c3ccccc3)c[se]2)cc1	86.4%
COC(=O)[C@@H](C)C[C@H](Cc1ccccc1)NC(=O)c1csc([C@@H](C[C@H](C(C)C)N(C)C(=O)[C@@H](NC(=O)[C@H]2CCCCN2C)c2ccc(F)cc2)OC(C)=O)n1	21.2%
CCC(CC)CC1(C)CC2(C)CCOC2OO1 (stereo not given)	111%
CN1CCC(c2c[nH]c3ccccc23)C1 (stereo not given)	99.4%
CCCCN1CCCC[C@@H]1C(=O)N[C@H](C(=O)N(C)[C@H](C[C@@H](OC(C)=O)c1nc(C(=O)NC2CCC(C(=O)OC)CC2)cs1)C(C)C)C(C)C (stereo not given in full)	23.9%
O=C1OCC2=C1C(c1ccccc1)c1cc3c(cc1N2)OCO3 (stereo not given)	2.36% (active)
COc1ccc2nc(NC(=O)COc3cc(/C=C\c4cc(OC)c(OC)c(OC)c4)ccc3OC)sc2c1	8.6% (active)
CC1=C(CNO)C2=C(C)C3(CC3)[C@@](C)(O)C(=O)C2=C1	4% (active)
COc1ccc(S(=O)(=O)N(Cc2ccc3c(c2)C=CC(C)(C)O3)c2ccccc2)cc1OC	90.7%
Cc1ccc2c(C(C[N+](=O)[O-])c3cccs3)c(-c3ccccc3)[nH]c2c1 (stereo not given)	22.7%
O=C(Nc1ccc([As]=[As]c2ccc(NC(=O)c3ccccc3)cc2)cc1)c1ccccc1 (stereo not given)	-81.5% (active)
Nc1ccc2c(c1)Cc1cc(Br)ccc1-2	101%
CC(=O)c1ccc(C(=O)NCC2CCC3(CC2)OOC2(CCCCC2)OO3)cc1	99.6%
Cc1cc(C)c(CBr)c(C)c1	104%
CC(CC1CCCCC1)NCc1ccccc1 (stereo not given)	111%
C/C(CC(C)(C)N1CC1)=N\NC(=O)Nc1cccc2ccccc12	79.3%
Cc1ccc(Nc2nc3c(s2)C2=CC[C@@H]4[C@H](CC[C@]5(C)C(=O)CC[C@@H]45)[C@@]2(C)CC3)cc1	36.6%
CCCCCCCOC(C(=O)OCCN(CC)CC)(c1ccccc1)c1ccccc1	104%
O=[N+]([O-])/C=C\c1ccc(Cl)c(Cl)c1	96.4%
CC[C@H](C)[C@H](NC(=O)NC(C)(C)C)C(=O)N(C)[C@H](C[C@@H](OC(C)=O)c1nc(C(=O)N[C@@H](Cc2ccccc2)C[C@H](C)C(=O)OC)cs1)C(C)C	14.9%

From PubChem BioAssay (NCI)
